According to PubChem BioAssay:
The source made the active and inactive calls.

What was measured:
[1] = test system: PRMT1 (protein arginine N-methyltransferase 1); test: small molecules binding arginine methyltransferase PRMT1 – biochemical, small-molecule microarray, 635 nm fluorescence, primary screen (AID 1088); conditions: higher = more signal;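 note: binding of Prmt1 protein to compounds spotted on small-molecule microarray slides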
[2] = growth effects on S. cerevisiae YJM789 – YJM789 clinical isolate, OD600, 24 h, basal, primary screen (AID 1089); conditions: higher = more signal, called active from +8 up or from −8 down;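 note: growth of clinical yeast isolate S. cerevisiae YJM 789 seeded 1000 cells per well; test concentration not given here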
[3] = S. pombe growth modifiers, basal conditions – strain 972, OD600, 24 h, no modulator, primary screen (AID 1090);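 note: basal condition with compound alone and no growth modifier present; test concentration not given here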; conditions: S. pombe 972 growth, higher = more signal, called active from +8 up or from −8 down
[4] = budding yeast growth modifiers under rapamycin – strain BY4716, OD600, 96 h, primary screen (AID 1091); note: test concentration not given here; conditions: S. cerevisiae BY4716 + rapamycin, higher = more signal, called active from +8 up or from −8 down
[5] = target: Torsin-1A-interacting protein 2 (Homo sapiens) (UniProt Q8NFQ8); test: small molecules binding lysate-expressed LULL1 – cell lysate, human LULL1 lysate, 635/667 nm fluorescence, primary screen (AID 1092); conditions: small-molecule microarray, hLULL1 lysate binding, 635 nm fluorescence; higher = more signal;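 note: probe is lysate of COS7 cells overexpressing human LULL1; score merges per-feature 667 nm fluorescence with signal-to-noise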
[6] = optical density change of DRC41 E. coli – strain DRC41, OD650, 24 h, E. coli filamentation project, primary screen (AID 1093);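 note: MC1000 strain lacking acrAB efflux and sulA so SOS filamentation is blocked; test concentration not given here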; conditions: E. coli DRC41 growth, higher = more signal, called active from +8 up or from −8 down
[7] = probe aLefty2 binding to arrayed compounds – biochemical, biotinylated probe, 635/667 nm fluorescence, primary screen (AID 1094); conditions: small-molecule microarray, higher = more signal;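 note: score merges spot fluorescence near 667 nm with spot signal-to-noise ratio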
[8] = test system: Noggin (protein binding on small-molecule microarray); test: small molecules binding Noggin protein – biochemical, 635/667 nm fluorescence, primary screen (AID 1095); conditions: 635 nm fluorescence, higher = more signal;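 note: score merges 667 nm feature fluorescence with signal to noise over triplicate slides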
[9] = target: Neurogenic locus notch homolog protein 3 (Homo sapiens) (UniProt Q9UM47); test: small molecules binding NOTCH3 protein – biochemical, 635/667 nm fluorescence, primary screen (AID 1096); conditions: small-molecule microarray, 635 nm fluorescence, higher = more signal
[10] = probe aEGFR binding to arrayed compounds – biochemical, biotinylated probe, 635/667 nm fluorescence, primary screen (AID 1097); conditions: small-molecule microarray, higher = more signal;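 note: probe is a biotinylated anti-EGFR antibody binding compounds printed on slides; score combines fluorescence near 667 nm and signal to noise of each spot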
[11] = test system: Plasmodium falciparum Sir2 (PF13_0152, Sir2A); test: Plasmodium falciparum Sir2A binding compounds – biochemical, small-molecule microarray, 635 nm fluorescence, primary screen (AID 1098); conditions: fluorescence 635 nm, higher = more signal;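 note: score merges spot fluorescence intensity with its signal-to-noise ratio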
[12] = probe aDKK1 binding to arrayed compounds – biochemical, biotinylated probe, 635/667 nm fluorescence, primary screen (AID 1099); conditions: small-molecule microarray, higher = more signal;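 note: score merges 667nm spot fluorescence with signal to noise across triplicate slides; reference of the scale not given here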
[13] = probe aCHRDL2 binding to arrayed compounds – biochemical, biotinylated probe, 635/667 nm fluorescence, primary screen (AID 1100); conditions: small-molecule microarray, higher = more signal
[14] = change in splice reporter luminescence, either direction, cell-based, HEK293, spliceosome inhibition project, primary screen (AID 1101); conditions: HEK293 splicing luciferase reporter, 24 h, higher = more signal, called active from +8 up or from −8 down;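 note: HEK293 cells carrying a splicing-competent luciferase reporter gene; test concentration not given here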
[15] = target: Fibroblast growth factor 10 (Homo sapiens) (UniProt O15520); test: compounds binding fibroblast growth factor 10 – biochemical, small-molecule microarray, 635 nm fluorescence, primary screen (AID 1102); conditions: FGF10 binding, fluorescence 635 nm, higher = more signal
[16] = test system: glycogen synthase kinase-3 (GSK3A per assay name; protocol says GSK3B); test: compounds binding glycogen synthase kinase-3 – biochemical, small-molecule microarray, 635 nm fluorescence, GSK3A, primary screen (AID 1103); conditions: fluorescence 635 nm, higher = more signal; note: the record names both GSK3A and GSK3B
[17] = target: Epidermal growth factor receptor (Homo sapiens) (UniProt P00533); test: compounds binding epidermal growth factor receptor – biochemical, small-molecule microarray, 635 nm fluorescence, primary screen (AID 1104); conditions: EGFR binding, higher = more signal;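 note: score merges 667 nm emission intensity with spot signal to noise over triplicate slides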
[18] = target: Follistatin-related protein 3 (Homo sapiens) (UniProt O95633); test: compounds binding follistatin-related protein 3 – biochemical, small-molecule microarray, 635 nm fluorescence, primary screen (AID 1105); conditions: FSTL3 binding, higher = more signal;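 note: score merges emission near 667 nm and signal to noise per printed spot across three slides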
[19] = target: Dickkopf-related protein 1 (Homo sapiens) (UniProt O94907); test: small molecules binding DKK1 protein – biochemical, small-molecule microarray, 635 nm fluorescence scan, primary screen (AID 1106); conditions: higher = more signal;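 note: score merges emission near 667 nm with signal to noise over three replicate slides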
[20] = test system: Inhibin beta A chain (activin A); test: small molecules binding activin A – biochemical, small-molecule microarray, 635 nm fluorescence scan, primary screen (AID 1107); conditions: INHBA, higher = more signal;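 note: mouse activin A protein probed at 4.33 µg/mL on printed slides; score merges bound-protein fluorescence near 667 nm with spot signal-to-noise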

Sequence of Fibroblast growth factor 10 (Homo sapiens) (O15520 whole entry, looked up): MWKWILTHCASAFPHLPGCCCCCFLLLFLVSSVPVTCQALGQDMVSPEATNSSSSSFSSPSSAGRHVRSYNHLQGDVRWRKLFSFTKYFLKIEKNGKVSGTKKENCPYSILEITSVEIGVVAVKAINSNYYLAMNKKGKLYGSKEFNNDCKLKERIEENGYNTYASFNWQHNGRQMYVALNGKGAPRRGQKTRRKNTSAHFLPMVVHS
Sequence of Epidermal growth factor receptor (Homo sapiens) (P00533 whole entry, looked up): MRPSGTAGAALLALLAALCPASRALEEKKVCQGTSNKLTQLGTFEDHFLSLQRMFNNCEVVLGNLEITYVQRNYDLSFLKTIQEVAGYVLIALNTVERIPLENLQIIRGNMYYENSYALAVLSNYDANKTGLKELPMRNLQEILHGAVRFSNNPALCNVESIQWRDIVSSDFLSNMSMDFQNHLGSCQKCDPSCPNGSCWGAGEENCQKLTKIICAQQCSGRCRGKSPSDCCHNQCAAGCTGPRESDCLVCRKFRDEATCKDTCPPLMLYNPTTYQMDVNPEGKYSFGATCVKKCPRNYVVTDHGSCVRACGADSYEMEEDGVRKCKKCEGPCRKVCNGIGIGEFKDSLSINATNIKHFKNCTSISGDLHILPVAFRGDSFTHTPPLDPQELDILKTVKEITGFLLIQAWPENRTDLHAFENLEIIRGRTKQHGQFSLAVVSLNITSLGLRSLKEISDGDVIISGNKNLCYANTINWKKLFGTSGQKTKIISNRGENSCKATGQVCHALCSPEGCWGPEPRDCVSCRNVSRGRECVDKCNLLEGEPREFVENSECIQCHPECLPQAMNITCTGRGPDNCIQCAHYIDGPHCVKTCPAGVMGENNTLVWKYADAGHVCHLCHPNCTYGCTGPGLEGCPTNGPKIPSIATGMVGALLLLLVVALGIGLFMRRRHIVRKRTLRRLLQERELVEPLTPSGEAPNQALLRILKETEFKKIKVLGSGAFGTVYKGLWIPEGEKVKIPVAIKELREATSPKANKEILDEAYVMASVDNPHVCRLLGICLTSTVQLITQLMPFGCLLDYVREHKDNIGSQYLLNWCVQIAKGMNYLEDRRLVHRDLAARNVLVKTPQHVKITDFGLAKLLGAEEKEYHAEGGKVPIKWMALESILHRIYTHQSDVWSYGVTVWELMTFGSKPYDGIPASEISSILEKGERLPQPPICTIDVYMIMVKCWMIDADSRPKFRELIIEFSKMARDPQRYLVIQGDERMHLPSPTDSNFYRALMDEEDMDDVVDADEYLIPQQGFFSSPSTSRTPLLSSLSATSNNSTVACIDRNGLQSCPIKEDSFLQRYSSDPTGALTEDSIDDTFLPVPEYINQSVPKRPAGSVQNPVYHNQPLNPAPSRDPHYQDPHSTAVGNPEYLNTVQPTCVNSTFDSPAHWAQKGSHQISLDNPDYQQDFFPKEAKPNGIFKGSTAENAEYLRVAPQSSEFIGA
Sequence of Torsin-1A-interacting protein 2 (Homo sapiens) (Q8NFQ8 whole entry, looked up): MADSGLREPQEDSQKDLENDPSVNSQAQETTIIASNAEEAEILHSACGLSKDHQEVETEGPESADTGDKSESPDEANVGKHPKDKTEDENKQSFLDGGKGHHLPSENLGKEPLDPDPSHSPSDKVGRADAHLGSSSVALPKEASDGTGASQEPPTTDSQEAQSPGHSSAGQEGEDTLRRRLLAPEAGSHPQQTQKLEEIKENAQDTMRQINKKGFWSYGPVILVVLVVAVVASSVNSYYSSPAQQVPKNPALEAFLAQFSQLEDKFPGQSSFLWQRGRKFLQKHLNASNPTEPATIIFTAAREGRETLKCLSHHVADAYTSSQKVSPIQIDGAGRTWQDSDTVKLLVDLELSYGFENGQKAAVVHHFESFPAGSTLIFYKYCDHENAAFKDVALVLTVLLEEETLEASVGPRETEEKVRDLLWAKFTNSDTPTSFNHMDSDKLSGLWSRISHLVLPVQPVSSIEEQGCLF
Sequence of Follistatin-related protein 3 (Homo sapiens) (O95633 whole entry, looked up): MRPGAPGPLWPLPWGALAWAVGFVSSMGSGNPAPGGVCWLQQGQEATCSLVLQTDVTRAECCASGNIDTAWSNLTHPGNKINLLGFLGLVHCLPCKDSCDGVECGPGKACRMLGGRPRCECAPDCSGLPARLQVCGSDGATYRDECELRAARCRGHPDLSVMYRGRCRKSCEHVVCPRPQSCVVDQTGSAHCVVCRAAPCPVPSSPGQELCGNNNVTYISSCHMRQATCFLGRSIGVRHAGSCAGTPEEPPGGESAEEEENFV
Sequence of Dickkopf-related protein 1 (Homo sapiens) (O94907 whole entry, looked up): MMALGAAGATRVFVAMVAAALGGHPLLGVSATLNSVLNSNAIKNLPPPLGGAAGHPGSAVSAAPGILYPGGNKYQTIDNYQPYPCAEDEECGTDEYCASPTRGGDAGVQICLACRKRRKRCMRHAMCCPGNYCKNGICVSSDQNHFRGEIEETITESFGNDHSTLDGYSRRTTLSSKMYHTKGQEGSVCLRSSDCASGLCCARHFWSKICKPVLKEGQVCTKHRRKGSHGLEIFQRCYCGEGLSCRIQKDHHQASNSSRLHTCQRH
Sequence of Neurogenic locus notch homolog protein 3 (Homo sapiens) (Q9UM47 whole entry, looked up): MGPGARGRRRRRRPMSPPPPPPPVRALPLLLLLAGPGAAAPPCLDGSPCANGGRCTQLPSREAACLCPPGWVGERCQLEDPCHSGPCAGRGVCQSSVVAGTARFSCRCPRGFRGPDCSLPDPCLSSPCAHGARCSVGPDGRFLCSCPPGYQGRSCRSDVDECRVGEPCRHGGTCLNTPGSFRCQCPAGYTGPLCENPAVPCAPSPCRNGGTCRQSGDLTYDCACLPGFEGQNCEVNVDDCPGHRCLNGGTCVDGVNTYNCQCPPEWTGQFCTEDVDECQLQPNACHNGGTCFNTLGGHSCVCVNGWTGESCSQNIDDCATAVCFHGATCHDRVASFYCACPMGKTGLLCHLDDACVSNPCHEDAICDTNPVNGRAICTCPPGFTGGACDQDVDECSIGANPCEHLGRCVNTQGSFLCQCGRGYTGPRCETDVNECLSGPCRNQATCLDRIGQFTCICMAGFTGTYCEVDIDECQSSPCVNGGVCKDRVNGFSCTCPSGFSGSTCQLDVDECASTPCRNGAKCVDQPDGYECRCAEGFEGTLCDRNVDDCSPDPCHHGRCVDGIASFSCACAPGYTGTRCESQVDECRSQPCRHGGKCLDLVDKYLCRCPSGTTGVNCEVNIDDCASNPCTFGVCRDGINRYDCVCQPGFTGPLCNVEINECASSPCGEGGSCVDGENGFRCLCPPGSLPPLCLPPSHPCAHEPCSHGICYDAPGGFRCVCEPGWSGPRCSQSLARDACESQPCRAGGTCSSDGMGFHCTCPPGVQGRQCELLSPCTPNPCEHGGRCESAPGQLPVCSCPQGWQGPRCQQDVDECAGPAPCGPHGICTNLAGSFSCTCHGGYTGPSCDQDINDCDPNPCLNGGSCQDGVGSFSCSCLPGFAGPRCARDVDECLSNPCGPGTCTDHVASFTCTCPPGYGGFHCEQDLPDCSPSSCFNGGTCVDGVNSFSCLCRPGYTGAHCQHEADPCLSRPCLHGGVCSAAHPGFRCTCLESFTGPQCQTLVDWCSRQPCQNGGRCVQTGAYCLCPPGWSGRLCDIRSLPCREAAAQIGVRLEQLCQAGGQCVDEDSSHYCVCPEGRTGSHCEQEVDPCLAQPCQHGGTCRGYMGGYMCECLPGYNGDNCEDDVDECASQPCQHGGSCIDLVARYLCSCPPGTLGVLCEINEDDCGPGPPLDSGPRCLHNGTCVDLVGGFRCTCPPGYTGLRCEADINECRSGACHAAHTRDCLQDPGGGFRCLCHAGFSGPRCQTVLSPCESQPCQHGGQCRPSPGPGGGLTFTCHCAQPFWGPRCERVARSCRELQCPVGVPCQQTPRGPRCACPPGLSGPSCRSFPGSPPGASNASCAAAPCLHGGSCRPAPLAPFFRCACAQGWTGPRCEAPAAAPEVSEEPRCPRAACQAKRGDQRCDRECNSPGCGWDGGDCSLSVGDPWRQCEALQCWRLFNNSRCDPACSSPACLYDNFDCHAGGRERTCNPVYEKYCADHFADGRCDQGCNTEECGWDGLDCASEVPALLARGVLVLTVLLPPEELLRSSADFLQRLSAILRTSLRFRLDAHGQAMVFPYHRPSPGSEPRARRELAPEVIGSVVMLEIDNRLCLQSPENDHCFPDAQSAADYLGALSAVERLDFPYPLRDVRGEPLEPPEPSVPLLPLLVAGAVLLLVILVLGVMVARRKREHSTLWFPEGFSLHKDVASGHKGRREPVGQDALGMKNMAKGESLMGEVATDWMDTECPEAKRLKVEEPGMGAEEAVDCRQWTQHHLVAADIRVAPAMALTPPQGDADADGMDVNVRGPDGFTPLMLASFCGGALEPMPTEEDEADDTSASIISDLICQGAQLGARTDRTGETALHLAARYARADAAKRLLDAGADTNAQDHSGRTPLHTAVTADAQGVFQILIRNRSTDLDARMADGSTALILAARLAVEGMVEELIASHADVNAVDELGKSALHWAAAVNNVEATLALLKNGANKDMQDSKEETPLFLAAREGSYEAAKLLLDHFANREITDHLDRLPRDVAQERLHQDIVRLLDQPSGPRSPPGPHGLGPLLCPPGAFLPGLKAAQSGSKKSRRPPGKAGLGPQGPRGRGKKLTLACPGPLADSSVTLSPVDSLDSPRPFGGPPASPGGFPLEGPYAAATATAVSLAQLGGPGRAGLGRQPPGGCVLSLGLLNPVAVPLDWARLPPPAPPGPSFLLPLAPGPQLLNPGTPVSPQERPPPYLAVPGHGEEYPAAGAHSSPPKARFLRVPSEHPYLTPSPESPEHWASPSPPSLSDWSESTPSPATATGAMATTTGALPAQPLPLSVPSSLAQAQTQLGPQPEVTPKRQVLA

Compound	composite z-score [1]	z-score [2]	z-score [3]	z-score [4]	composite z-score [5]	z-score [6]	composite z-score [7]	composite z-score [8]	composite z-score [9]	composite z-score [10]	composite z-score [11]	composite z-score [12]	composite z-score [13]	z-score [14]	composite z-score [15]	composite z-score [16]	composite z-score [17]	composite z-score [18]	composite z-score [19]	composite z-score [20]
CC(C)C[C@@H]1NC(=O)[C@@H]2C[C@H](C(=O)NCCCCCNC(=O)CS)[C@H](c3ccc(O)cc3)N2C1=O	1.16	-2.18 (inactive)	0.0046 (inactive)	-1.65 (inactive)	2.21	1.52 (inactive)	-0.0437	0.73	0.313	-0.0493	1.67	-0.1	-0.03	-3.37 (inactive)	-0.113	-0.0192	0.135	0.286	0.353	-0.111
O=C1C2C=CC(C(O)C(c3ccccc3)c3ccccc3)N(Nc3ccccc3F)C2C(=O)N1c1ccccc1 (stereo not given)	1.52	0.504 (inactive)	0.973 (inactive)	1.75 (inactive)	3.58	-1.06 (inactive)	0.0943	0.295	1.02	0.162	0.802	0.632	0.786	0.34 (inactive)	1.38	1.32	0.292	1.39	0.0465	0.875
C=C(COC)/C(=C/C[C@@H](OC(C)=O)c1cccc(OCCO)c1)c1cnc2ccccc2c1	1.38	-2.07 (inactive)	-6.62 (inactive)	-1.38 (inactive)	1.07	1.03 (inactive)	0.0303	0.822	1.04	-0.0653	-0.219	0.15	0.322	-0.302 (inactive)	1.56	0.917	1.26	1.55	1.02	1.93
C=C(C)C1CN([C@H](CO)c2ccccc2)C(=O)/C1=C\c1ccccc1 (stereo not given in full)	0.464	-0.334 (inactive)	-3.2 (inactive)	-0.481 (inactive)	-0.302	1.82 (inactive)	-0.0931	0.467	0.0584	-0.167	0.719	-0.316	-0.492	-0.921 (inactive)	0.716	0.22	0.0508	0.276	0.48	1.29
COCCOC(=O)N1C(=O)[C@@]2(c3cc(C#CCC(C(=O)OC)C(=O)OC)ccc31)[C@H](C(=O)N1CCc3cc(OC)c(OC)cc3C1)[C@H]1C(=O)O[C@H](c3ccccc3)[C@H](c3ccccc3)N1[C@@H]2c1ccccc1OCCO	1.53	1.32 (inactive)	1.02 (inactive)	4.36 (inactive)	2.34	1.09 (inactive)	-0.0754	1.76	1.01	0.0209	0.496	-0.381	-0.162	-0.606 (inactive)	1.18	1.31	1.01	1.38	1.19	1.02
COCCCNC(=O)[C@@]1(Cc2ccccc2I)c2ccccc2C(=O)N(Cc2ccccc2OC)[C@H]1c1ccc(CO)cc1	1.56	0.634 (inactive)	0.248 (inactive)	1.07 (inactive)	2.77	0.62 (inactive)	-0.142	-1.22	-0.625	-0.331	-0.347	-0.302	0.941	0.932 (inactive)	-0.0058	-0.116	-0.824	-0.557	-1.51	-1.43
O=C1O[C@H](c2ccccc2)[C@H](c2ccccc2)N2[C@H]1[C@@H](C(=O)Nc1nc3ccccc3s1)[C@]1(C(=O)Nc3ccccc31)[C@H]2c1ccccc1OCCO	1.5	1.91 (inactive)	2.2 (inactive)	3.94 (inactive)	3.09	0.732 (inactive)	0.229	0.712	0.595	-0.0828	1.42	0.0289	0.505	-0.539 (inactive)	0.475	0.901	-0.115	0.399	-0.086	0.121
COC(=O)[C@@]1(Cc2ccc(F)cc2)[C@H]2c3cc(C(=O)N(C)C)n(Cc4ccc(C(F)(F)F)nc4)c3C[C@H]2CN1C(=O)c1ccccc1	1.32	0.538 (inactive)	0.909 (inactive)	4.36 (inactive)	3.71	-0.366 (inactive)	0.317	0.108	1.02	0.379	1.12	-0.154	-0.252	-0.622 (inactive)	0.776	1.36	0.389	1.42	0.638	0.876
C[C@]1(C(=O)NCC(F)(F)F)c2ccccc2C(=O)N(Cc2cc(C(F)(F)F)cc(C(F)(F)F)c2)[C@H]1c1ccc(CO)cc1	0.594	0.182 (inactive)	-0.0136 (inactive)	-0.0066 (inactive)	1.35	1.07 (inactive)	-0.114	-0.736	-0.802	-0.11	0.786	0.338	0.543	0.272 (inactive)	-0.2	-0.447	-0.654	-0.695	-0.399	-0.497
COc1ccc([Si](C)(C)[C@H]2[C@H](CCO)O[C@@]3(C(=O)N(Cc4ccccc4)c4ccc(NC(=O)[C@H](C)O)cc43)[C@@H]2C)cc1	1.44	2.75 (inactive)	0.215 (inactive)	5.82 (inactive)	2.24	0.25 (inactive)	0.0092	-0.227	0.149	0.148	1.18	0.305	0.29	-2.35 (inactive)	0.139	0.0488	-0.0574	-0.0813	-0.119	0.209
O=C1OCC=C[C@H]2OC34C=CCN(Cn5nnc6ccccc65)C(=O)[C@H]3N(CCO)C(=O)[C@@H]4[C@@H]12 (stereo not given in full)	0.551	0.936 (inactive)	0.159 (inactive)	0.294 (inactive)	2.55	-0.55 (inactive)	-0.0368	-1.88	-0.481	-0.171	0.101	-0.0279	0.329	1.15 (inactive)	-1.33	-1.02	-1.09	-1.35	-1.71	-0.0812
C[C@@]1([C@@H](NS(=O)(=O)c2cccc3cccnc23)c2ccc(-c3ccccc3)cc2)C[C@H]1C1CCCCC1	0.79	0.523 (inactive)	0.381 (inactive)	1.41 (inactive)	2.47	-1.89 (inactive)	0.134	-0.0642	0.818	-0.0316	0.15	0.778	1.19	-1.19 (inactive)	-0.0983	-0.472	0.0823	0.49	-0.473	0.638
C=CCOC(=O)[C@H]1[C@@H]2C(=O)O[C@@H](c3ccccc3)[C@@H](c3ccccc3)N2[C@@H](c2ccc(OCCOC(=O)[C@@H]3C[C@@H]4C(=O)N[C@@H](Cc5ccccc5)C(=O)N4[C@@H]3c3ccc(O)cc3)cc2)[C@]12C(=O)Nc1ccc(I)cc12	1.34	1.77 (inactive)	2.14 (inactive)	5.89 (inactive)	1.93	0.114 (inactive)	-0.0666	1.49	0.918	-0.0119	1.5	-0.188	-0.381	-0.461 (inactive)	1.31	0.606	0.654	1.24	0.825	0.684
